The values below come from PubChem BioAssay (EPA / NIEHS).

Results filed as inconclusive are left out. Active and inactive are the calls of the source. Rule for the calls: active = hit-call score of the fitted dose curve at least 0.9, where 1 is the maximum; inconclusive = response in the unintended direction; inactive = score below 0.9.

Chain of chimpanzee Androgen Receptor (AR), AR (gene 747460) (O97775 whole entry, looked up): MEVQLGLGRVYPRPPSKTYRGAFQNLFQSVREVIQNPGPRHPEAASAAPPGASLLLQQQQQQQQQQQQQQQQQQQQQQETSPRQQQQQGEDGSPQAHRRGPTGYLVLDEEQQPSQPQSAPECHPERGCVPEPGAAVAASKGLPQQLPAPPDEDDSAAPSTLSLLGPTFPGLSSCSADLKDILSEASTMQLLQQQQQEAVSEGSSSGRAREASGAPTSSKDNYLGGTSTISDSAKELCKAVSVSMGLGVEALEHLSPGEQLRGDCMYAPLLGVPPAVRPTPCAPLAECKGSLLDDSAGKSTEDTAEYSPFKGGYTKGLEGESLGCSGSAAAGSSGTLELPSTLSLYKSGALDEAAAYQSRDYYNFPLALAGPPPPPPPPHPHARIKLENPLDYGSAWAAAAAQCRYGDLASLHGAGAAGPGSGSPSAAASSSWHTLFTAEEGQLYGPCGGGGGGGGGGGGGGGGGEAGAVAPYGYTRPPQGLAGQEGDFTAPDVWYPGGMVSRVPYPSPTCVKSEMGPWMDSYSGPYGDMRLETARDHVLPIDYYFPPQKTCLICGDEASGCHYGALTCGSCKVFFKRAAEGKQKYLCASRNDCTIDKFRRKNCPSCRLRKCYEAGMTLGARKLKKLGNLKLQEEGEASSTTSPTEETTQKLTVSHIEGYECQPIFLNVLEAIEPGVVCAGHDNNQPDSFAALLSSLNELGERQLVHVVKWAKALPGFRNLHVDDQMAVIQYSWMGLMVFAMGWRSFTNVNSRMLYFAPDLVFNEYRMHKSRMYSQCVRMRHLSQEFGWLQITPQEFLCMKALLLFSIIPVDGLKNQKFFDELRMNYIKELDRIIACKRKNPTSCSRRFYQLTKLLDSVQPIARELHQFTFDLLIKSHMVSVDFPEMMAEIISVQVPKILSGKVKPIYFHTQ

This assay deals with chimpanzee Androgen Receptor (AR), AR (gene 747460) (UniProt O97775). The assay can be described thus: NVS_NR_cAR: NovaScreen (NVS) Nuclear Receptor Binding Assay for chimpanzee Androgen Receptor (AR) (AID 2283346).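 Note: a loss of bound radioligand signal versus DMSO counts as binding.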 As to the method:
NVS_NR_cAR is a biochemical, single-readout assay that uses extracted gene-proteins from Sf9/Sf21 in a cell-free assay. Measurements were taken 72 hours after chemical dosing in a 96-well plate.NVS_NR_cAR is one of one assay component(s) measured or calculated from the NVS_NR_cAR assay. It is designed to make measurements of radioligand binding, a form of binding reporter, as detected with scintillation counting signals by Lysate-based radiodetection technology.Data from the assay component NVS_NR_cAR was analyzed into 1 assay endpoint. This assay endpoint, NVS_NR_cAR, was analyzed in the positive analysis fitting direction relative to DMSO as the negative control and baseline of activity. Using a type of binding reporter, loss-of-signal activity can be used to understand changes in the binding as they relate to the gene AR. Furthermore, this assay endpoint can be referred to as a primary readout, because the performed assay has only produced 1 assay endpoint. To generalize the intended target to other relatable targets, this assay endpoint is annotated to the nuclear receptor intended target family, where the subfamily is steroidal.
Binding assays used specific radioligands (tritiated, iodinated) with non-radioactive competitive displacement ligands in agonist or antagonist protocols (as indicated) and various reference compounds and inhibitors to titrate specific binding to receptors and transporters. Most enzyme assays (CYPs, kinases, phosphatases, proteases, HDACs) used recombinant protein and specific substrates (fluorescence mostly, some colorimetric and radioactive) and inhibitors, followed by a biochemical separation of substrate and product. All assays for the biochemical HTS were initially run in duplicate at a single concentration (10 uM for CYP450 assays and 25 uM for all others). […] Each assay was run with positive and negative controls, and concurrent controls on every plate. The follow-up (secondary) screen tested active chemical-pairs in concentration series, as well as a few additional assays not tested in the primary screen, some selected negative inactives, and several cases re-run in the concentration series for confirmatory purposes.
`CCCCCC[C@@H](O)C/C=C\CCCCCCCC(=O)OCC(O)CO` (some centres undefined): the call was inactive.
On the same count and under the same terms, the value for `CC1(C)CC(O)CC(C)(C)N1[O]` was “inactive”; that for `CC(C)(C)NC(=O)[C@H]1CC[C@H]2[C@@H]3CC[C@H]4NC(=O)C=C[C@]4(C)[C@H]3CC[C@]12C` was “inactive”.
On the same count and under the same terms, the value for `C=C[Si](OCCOC)(OCCOC)OCCOC` was “inactive”.
In the case of `Oc1ccccc1Cc1ccccc1O`, the AC50 (as a rule, the concentration at which the activity in the assay is half-maximal) was 25 µM (active).
Same read-out and setting: the value for `C=C1C[C@H]2[C@@H]3C=C(C)C4=CC(=O)CC[C@]4(C)[C@H]3CC[C@]2(C)[C@@]1(OC(C)=O)C(C)=O` was 0.33 µM (active); that for `O=c1c(O)c(-c2ccc(O)cc2O)oc2cc(O)cc(O)c12` was 9.55 µM (active); that for `N#Cc1ccc(C(c2ccc(C#N)cc2)n2cncn2)cc1` was 7.43 µM (active).
On the same count and under the same terms, the value for `CN(C)c1ccc2nc3ccc(=[N+](C)C)cc-3sc2c1` was 11.2 µM (active); that for `Oc1ccc(-c2ccccc2)c(Cl)c1` was 14.1 µM (active); that for `O=C(O)c1cc(O)c2ccccc2c1O` was 35 µM (active).
The same measure, in the same setting: the value for `O=C(OCc1ccccc1)c1ccc(O)cc1` was 25 µM (active).
For `CCN1CN(CC)CN(CC)C1`, the result was inactive.
For `CCOC(=O)/C=C\C(=O)OCC`, the AC50 was 5 µM (active).
The same measure, in the same setting: for `C=CC(=O)OCC(C)OCC(C)OCC(C)OC(=O)C=C` (centres undefined) the value was 6.29 µM (active); for `CCCCC/C=C\C/C=C\CCCCCCCC(=O)O`, 25 µM (active).
On to `CC(C)c1cc(C(C)C)cc(C(C)C)c1`, for which the compound was called inactive.
Take `Cc1ccc([N+](=O)[O-])cc1N`: the half-maximal activity concentration (AC50) was 20.8 µM (active).
Regarding `CC(=O)OC(C)c1ccccc1` (centres undefined), the compound was called inactive.
